High-throughput results as filed in PubChem BioAssay.
HepG2 tox-1 = qHTS for Inhibitors of TGF-b: Cytotox Counterscreen; HepG2 CAGA-GFP viability, ATP luminescence, 18 h; Potency, µM (top dose mostly 46.1 µM), for the others: at the highest dose activity change, negative = cytotoxicity, most hits filed as cytotoxic; 410,000 compounds, 0.76% hits; AID 588856, 2011
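CellTiter-Glo luminescence gave cytotoxicity after 18 hours at 37 degrees C. The cells were HepG2 CAGA-GFP in 1% FBS DMEM, stimulated with 500 pg/mL TGF-beta after compound addition. %Activity was normalised to no-cell wells (complete cell-killing) and DMSO (no toxicity), and curves were fitted and classified.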
KB-V1 cytotox = qHTS assay for MDR1-selective chemotherapeutics: Primary screen using the drug-selected MDR subline cells KB-V1 | KB-V1 MDR cells viability, CellTiter-Glo, 72 h | Potency, µM (top dose mostly 46.1 µM), most hits filed as cytotoxic | 400,000 compounds, 3.4% hits | AID 1347076, 2019; note: % is set by controls: 0 for no effect and ±100 for the full control effect; nearly all actives have a fitted effect of over 60% in size
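Cytotoxicity toward P-gp-expressing KB-V1 cells was determined as loss of CellTiter-Glo luminescence after 72 h at 37 degrees C. Compounds were tested in quantitative HTS format across a concentration range, with curves fitted to normalized data.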
HT1080NT lethal = qHTS for induction of synthetic lethality in tumor cells producing 2HG: qHTS for the HT-1080-NT fibrosarcoma cell line | 360,000 compounds, 1.6% hits | HT-1080-NT fibrosarcoma viability, CellTiter-Glo ATP luminescence, 48 h | Potency, µM (series often up to 46.1 µM), for the others: at the highest dose activity, negative = less viability, most hits filed as cytotoxic;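 note: NT is the 2HG producing partner of a matched IDH1 knockdown line; 0% = DMSO-treated cells and -100% = media-only wells without cells; nearly all actives have a fitted effect of over 55% in size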
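Viability of the 2HG-overproducing fibrosarcoma line after 48 hours of compound exposure at 37 degrees C was determined by luminescence with CellTiter-Glo, and concentration-effect curves were then fitted and categorized.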
TGFb SMAD3 inh = qHTS for Inhibitors of TGF-b | HepG2 CAGA-GFP TGF-b/SMAD3 reporter, GFP fluorescence, 18 h; TGF-beta stimulated, 500 pg/mL final | Potency, µM (top dose mostly 46.1 µM), for the others: top-dose activity, negative = inhibition, usual class: inhibitors | 410,000 compounds, 1.2% hits; note: % is set by controls: 0 for no effect and ±100 for the full control effect; nearly all actives have a fitted effect of over 65% in size
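Smad-responsive CAGA-GFP expression was quantified in HEPG2 cells exposed to compounds and 500 pg/mL final TGF-beta for 18 h at 37 degrees C; unstimulated wells defined full inhibition.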
HT1080 IDH1KD tx = qHTS for induction of synthetic lethality in tumor cells producing 2HG: qHTS for the HT-1080-IDH1KD cell line | HT-1080 IDH1 knockdown viability, ATP luminescence, 48 h | Potency, µM (series often up to 46.1 µM), inactives show at the top dose activity, negative = toxicity, actives largely listed as cytotoxic | 360,000 compounds, 2% hits | AID 686971, 2013;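 note: 0% = DMSO wells and -100% = cell-free medium wells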
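Knockdown cells (IDH1KD HT-1080) received compounds 2 h after plating at 750 cells/well and were kept 48 h at 37 °C in 5% FBS RPMI. A CellTiter-Glo luminescence read gave % activity for curve fitting.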
KB-3-1 cytotox = qHTS assay for MDR1-selective chemotherapeutics: Primary screen using the parental adenocarcinoma cell KB-3-1; 400,000 compounds, 1.4% hits; KB-3-1 viability, CellTiter-Glo ATP luminescence, 72 h; Potency, µM (series often up to 46.1 µM), actives largely listed as cytotoxic; note: % is set by controls: 0 for no effect and ±100 for the full control effect; nearly all actives have a fitted effect of over 60% in size
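Using CellTiter-Glo luminescence, growth of non-resistant KB-3-1 adenocarcinoma cells is assessed 72 h after pin-tool compound addition at 37 °C. Normalized responses across the concentration series yield fitted curves.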
TGFb CAGA inh = qHTS for Inhibitors of TGF-b: Confirmation of Cherry Picks; shares compounds with TGFb SMAD3 inh; HepG2 CAGA-GFP TGF-b reporter, GFP fluorescence, 18 h; cells stimulated with TGF-beta, 500 pg/mL; Potency, µM (doses to about 46.1 µM), without a hit: at the highest dose activity, negative = inhibition, actives largely listed as inhibitors; 1,600 compounds, 63% hits; AID 720534, 2013; note: % is set by controls: 0 for no effect and ±100 for the full control effect; nearly all actives have a fitted effect of over 65% in size
HepG2 tox-2 = qHTS for Inhibitors of TGF-b: Cytotox Counterscreen for Cherry Picks; Potency, µM (titrated, usually from 46.1 µM), for the others: at the top dose activity, negative = cytotoxicity, hits mostly inhibitors; shares compounds with TGFb SMAD3 inh; AID 720535, 2013; 1,600 compounds, 27% hits; HepG2 CAGA-GFP viability, ATP luminescence, 18 h; cells stimulated with TGF-beta, 500 pg/mL; note: % is set by controls: 0 for no effect and ±100 for the full control effect; nearly all actives have a fitted effect of over 70% in size
CCL64 TGFb inh = qHTS for Inhibitors of TGF-b: CCL64 Cells Orthogonal Assay for Cherry Picks; shares compounds with TGFb SMAD3 inh; CCL64 CAGA-GFP reporter, TGF-b stimulated, GFP fluorescence, 18 h; Potency, µM (series often up to 46.1 µM), for inactives: at the highest dose activity, negative = inhibition, actives largely listed as inhibitors; 1,600 compounds, 41% hits; AID 720536, 2013; note: nearly all actives have a fitted effect of over 65% in size
COP TGFb inh = qHTS for Inhibitors of TGF-b: Hit Validation in HepG2 Cells using COP promoter; HepG2 COP-GFP TGF-b reporter, GFP fluorescence, 18 h; cells stimulated by added recombinant TGF-beta; Potency, µM (titrated, usually from 46.1 µM), without a hit: at the highest dose activity, negative = inhibition, most hits filed as inhibitors; 1,600 compounds, 3% hits; shares compounds with TGFb SMAD3 inh; note: nearly all actives have a fitted effect of over 70% in size
Active calls of the source: *; i = inactive; ? = inconclusive; nt = no result shown; ! = not confirmed by another sample. Compounds with a hit are over-represented: about 6.6% of the library has one in this group of screens. Calls come from the whole dose curve; as a rule, active = well fitted curve in the direction sought with a large enough effect; inconclusive = small, poorly fitted or top-dose-only effect, or another doubt; inactive = no such curve, though single readings can be large; an effect the other way counts as inactive or inconclusive. Potency is the fitted concentration of half-maximal effect.

SMILES	HepG2 tox-1	KB-V1 cytotox	HT1080NT lethal	TGFb SMAD3 inh	HT1080 IDH1KD tx	KB-3-1 cytotox	TGFb CAGA inh	HepG2 tox-2	CCL64 TGFb inh	COP TGFb inh
Fc1ccccc1CNC(=S)Nc1cccc(C(F)(F)F)c1	-37.8%	?	-12.5%	?	-3.4%	?	nt	nt	nt	nt
Cc1ccc(NC(=O)CSc2nn(-c3ccc(Cl)cc3)c(=S)s2)cc1S(=O)(=O)N(C)C	-16.3%	20.6µM*	-4.8%	?	?	?	?	?	2.8%	11.6%
Cn1cnnc1Sc1ccc(/C=C/C(=O)c2ccc(O)cc2)cc1[N+](=O)[O-]	-3.4%	i	18.4µM*	?	18.4µM*	?	2.59µM*	9.2µM*	23.1µM*	?
COc1ccc(-c2nc3ccc(Br)cn3c2Cc2cccc(Cl)c2)cc1OC	4.0%	i	?	12.6µM*	?	i	18.4µM*	?	?	21.9%
Cc1cc(C)c(CN2CCN(C(=O)Cn3cnc4c(OCc5ccccc5)ncnc43)CC2)c(C)c1	-22.6%	i	?	12.6µM*	?	?	3.66µM*	?	?	39.3%
COc1ccc(C(=O)CN2C(=O)c3ccccc3S2(=O)=O)cc1	-26.3%	i	26.8%	0.4%	2.8%	i	nt	nt	nt	nt
Cc1cccc(CCNC(=O)c2cccc3c2C(=O)N(C2CCCCC2)C3)c1	0.3%	i	?	12.6µM*	-24.4%	i	14.6µM*	-9.9%	?	2.9%
FC(F)Oc1ccc(NC(=S)NC23CC4CC(CC(C4)C2)C3)cc1	-23.7%	16.4µM*	?	12.6µM*	?	23.1µM*	?	?	?	38.1%
O=C(NCCCCc1ccccc1)NC[C@@H]1CC[C@@H](Cc2ccc(-c3ccccc3)cc2)O1	-26.1%	i	-16.4%	?	-21.4%	?	nt	nt	nt	nt
COc1cc(NC(=O)c2nnn(CC(=O)Nc3cc(C)ccc3C)c2N)cc(OC)c1	-21.7%	nt	nt	-14.3%	nt	nt	nt	nt	nt	nt
CCOC(=O)N/N=C/c1cn(Cc2ccc(Cl)cc2)c2ccccc12	-42.0%	?	-19.7%	12.6µM*	-22.0%	?	4.11µM*	2.59µM*	5.1%	41.5%
Cc1ccc(C)c(OCCC(=O)Nc2cccc(S(=O)(=O)N3CCCCC3)c2)c1	-5.1%	14.6µM*	0.3%	12.6µM*	9.0%	i	23.1µM*	-23.5%	?	5.8%
Nc1nnnn1/N=C/c1ccc(O)cc1	1.9%	i	16.5%	1.5%	17.7%	i	nt	nt	nt	nt
CCCOc1ccc(CN(C(=O)c2cccc(OC)c2)C2CCS(=O)(=O)C2)cc1 (stereo not drawn)	-0.3%	i	3.3%	-16.7%	6.4%	i	nt	nt	nt	nt
COc1ccc(C(=O)On2c(-c3ccc(Br)cc3)nc3ccccc3c2=O)cc1	-18.0%	?	?	12.6µM*	?	?	11.6µM*	20.6µM*	20.6µM*	11.7%
CCc1ccc(NC(=O)Cn2c(-c3cncs3)nc3ccccc32)cc1	-5.5%	nt	nt	-4.0%	nt	nt	nt	nt	nt	nt
CCC(C)Sc1cccc(-c2nc3cc(C)ccn3c2NCc2ccccc2)c1 (stereo not drawn)	-1.4%	i	20.9µM*	15.8µM*	26.4µM*	i	?	?	16.4µM*	50.6%
COc1cccc(NC(=O)C2CCN(S(=O)(=O)c3c(C)noc3/C=C/c3cccs3)CC2)c1	-33.6%	nt	nt	?	nt	nt	nt	nt	nt	nt
O=C(COC(=O)c1ccc2ccccc2n1)Nc1cccc(S(=O)(=O)NC2=NCCCCC2)c1	-74.8%	i	-8.3%	-2.4%	-5.7%	i	nt	nt	nt	nt
COc1ccc(C2CC(c3ccccc3OC(C)=O)=NN2C(=O)/C=C/c2ccccc2)cc1OC (stereo not drawn)	-21.5%	?	-19.8%	10µM*	?	?	18.4µM*	-24.9%	?	2.3%
Cc1ccc(NC(=O)Cn2ccn(-c3ccccc3)c(=O)c2=O)cc1	5.5%	nt	nt	-4.9%	nt	nt	nt	nt	nt	nt
Cc1ccc(NC(=O)Cn2nc(C)c3nn(-c4ccc(Cl)cc4)c(C)c3c2=O)cc1F	-19.5%	nt	nt	-31.1%	nt	nt	nt	nt	nt	nt
COc1cc(OC)cc(C(=O)NC(C)c2ccc(Br)cc2)c1 (stereo not drawn)	-6.2%	i	-4.8%	3.7%	-17.6%	i	nt	nt	nt	nt
COc1cc2c(c(Br)c1N)-c1cc(Br)c(N)cc1C2=O	-46.0%	i	?	?	?	i	0.581µM*	0.581µM*	-3.6%	68.4%
Cc1cccc(C)c1NS(=O)(=O)c1ccc(-c2cnc(C3CC3)o2)cc1	-29.2%	0.731µM*	0.082µM*	3.98µM*	0.164µM*	0.0231µM*	2.59µM*	?	0.82µM*	51.7%
Cc1c(C(=O)N2CCN(Cc3ccc4c(c3)OCO4)CC2)sc2ncnc(N3CCN(c4ccccc4F)CC3)c12	-35.3%	i	?	5.01µM*	18.4µM*	?	?	-15.3%	-9.3%	10.2%
c1ccc(-c2ccccc2OCCN2CCCC2)cc1	1.3%	i	-3.1%	1.6%	-1.5%	i	nt	nt	nt	nt
